Results published in PubChem BioAssay (NCATS).
Inconclusive results are not listed. Calls of active or inactive are those of the source. Calls come from the whole dose curve; as a rule, active = well fitted cell-killing curve with a large enough effect; inconclusive = small, poorly fitted or top-dose-only effect; inactive = flat fitted curve, though single readings scatter.

assay: qHTS of pediatric cancer cell lines to identify multiple opportunities for drug repurposing: Primary screen for BT-37 cells (AID 1347094); details: BT-37 viability, CellTiter-Glo luminescence, 48 h; series mostly up to 57.3 µM; activity change, negative = cytotoxic: at the top concentration
Text: Drug repurposing or repositioning has been offered as a strategy for drug development in oncology programs. This approach has special potential for childhood cancers and other rare or orphan diseases, where the expected return on new drug development has been a disincentive to pharmaceuticals. […] In this project we exploit the poly-pharmacology of drugs to discover new indications via phenotypic screening of a panel of 19 well-characterized cell lines derived from solid tumors seen in children and adolescents. The goal is to identify approved drugs with previously unrecognized anticancer properties that has the potential to reveal new mechanisms and biological processes involved in carcinogenesis or drug resistance. We employed a titration-based paradigm (quantitative high-throughput screening or qHTS), where all compounds were tested at multiple concentrations for their effect on cell viability. Concentration-response curves (CRCs) were derived directly from the primary screen, and both potency and efficacy values were used to identify compounds with robust bioactivity profiles. We screened the NIH Chemical Genomics Center (NCGC) Pharmaceutical Collection (NPC) and Mechanism Interrogation Plate (MIPE) small molecule collections of approved and investigational compounds against these cell lines; and measured metabolically active cells after 48 hours of compound treatment as a proxy for cell viability. […] Assay Submitter: Nathalia J. Martinez, National Center for Advancing Translational Sciences, National Institutes of Health, Rockville, MD, USA; email: natalia.martinez@nih.gov Shen, M et al. Quantitative high-throughput phenotypic screening of pediatric cancer cell lines identifies multiple opportunities for drug repurposing. Oncotarget 2017 Dec 19;9(4):4758-4772. PMID 29435139.
The cells were obtained from University of North Carolina (UNC), Pediatric Preclinical Testing Program (PPT), and Coriell Institute (CI). qHTS cell viability assay: Cells were assayed in growth media at a density of 500-1,000 cells/well. Five microliters of cells were dispensed into 1,536-well, white, solid-bottom, TC-treated plates (Greiner Bio One) using a multidrop dispenser and incubated at 37 degrees C, 5% CO2, under a humidified atmosphere for 5 hours. Twenty-three nanoliters of compounds and controls (neutral control DMSO or positive control bortezomib at final concentration of 2.3 µM) were subsequently transferred by Kalypsys pintool. For primary screens, the MIPE collection was tested at 11-point dilutions (final concentrations range from 0.78 nM to 46 µM) and the NPC collection at 8-point dilutions (final concentrations range from 0.59 nM to 46 µM). Compounds tested in follow-up screens were assayed at 11-point dilutions. Cells were incubated for 48 hours, followed by addition of 3 µL of CellTiter-Glo (Promega). After a 15 min incubation at room temperature, samples were analyzed for luminescence intensity using a ViewLux High-throughput CCD imager equipped with clear filters.
Potency is the fitted concentration of half-maximal effect.

Question: For `CCCCCN(C)CCC(O)(P(=O)(O)O)P(=O)(O)O`, which “activity change, negative = cytotoxic” value is on record?
Answer: The value was 12.4% (inactive).

Question: For `O=C1NCC2(CCN(CCc3ccccc3)CC2)O1`, which “activity change, negative = cytotoxic” value is on record?
Answer: The value was 8.12% (inactive).

Question: For `CCN(CC)CCNC(=O)c1ccc(N)cc1`, which “activity change, negative = cytotoxic” value is on record?
Answer: Its value is 8.52% (inactive).

Question: Which Potency does the source give for `Nc1nc(F)nc2c1ncn2[C@@H]1O[C@H](COP(=O)(O)O)[C@@H](O)[C@H]1O` here?
Answer: The Potency was 15.3 µM (active).

Question: Which Potency does the source give for `NS(=O)(=O)c1cccc2c1C(=O)c1cccc(O)c1C2=O` here?
Answer: Its Potency is 0.432 µM (active).

Question: For `CN(C)C1CCN(C(=O)c2ccc(NC(=O)Nc3nc(N4CCOCC4)nc(N4CCOCC4)n3)cc2)CC1`, which Potency is on record?
Answer: The Potency was 0.0273 µM (active).

Question: Which Potency does the source give for `CN(C)Cc1cccc(N=C(c2ccccc2)c2c(O)[nH]c3cc(C(=O)N(C)C)ccc23)c1` here?
Answer: Its Potency is 15.3 µM (active).

Question: Which “activity change, negative = cytotoxic” value does the source give for `CN1C[C@H]2c3ccccc3Oc3ccc(Cl)cc3[C@@H]2C1` here?
Answer: The value was -11.7% (inactive).

Question: With `NC(=O)c1cccc(-c2cc(Nc3ccc(OC(F)(F)F)cc3)ncn2)c1` as the molecule, how does the “activity change, negative = cytotoxic” value read?
Answer: Its value is -16% (inactive).

Question: Which “activity change, negative = cytotoxic” value does the source give for `COC[C@@H](c1ccc(C(F)(F)F)cc1)N1CCN(C2(C)CCN(C(=O)c3c(C)ncnc3C)CC2)C[C@H]1C` here?
Answer: The value was -21.5% (inactive).

Question: Which “activity change, negative = cytotoxic” value does the source give for `C=C1C(=O)OC2C=C(C)CCC=C(C)CCC12` (stereo not given) here?
Answer: Its value is -15.6% (inactive).

Question: Which Potency does the source give for `Cc1ccc(C(=O)Nc2cccc(C(F)(F)F)c2)cc1Nc1nc(-c2cccnc2)nc2c1cnn2C` here?
Answer: Its Potency is 24.3 µM (active).

Question: Which “activity change, negative = cytotoxic” value does the source give for `CC[C@]1(O)C[C@@H]2CN(CCc3c([nH]c4ccccc34)[C@@](C(=O)OC)(c3cc4c(cc3OC)N(C=O)[C@@H]3C45CCN4CC=C[C@](CC)([C@H]45)[C@@H](OC(C)=O)[C@]3(O)C(=O)OC)C2)C1` (stereo not given in full) here?
Answer: Its value is -19.2% (inactive).

Question: With `CC(C)(C(=O)NCC(F)(F)C(F)(F)F)C(=O)N[C@@H]1C(=O)Nc2ccccc2-c2ccccc21` as the molecule, how does the Potency read?
Answer: Its Potency is 0.769 µM (active).

Question: With `C[C@H]1[C@H](NC(=O)C(=NOC(C)(C)C(=O)O)c2csc(N)n2)C(=O)N1S(=O)(=O)O` as the molecule, how does the “activity change, negative = cytotoxic” value read?
Answer: Its value is 10.7% (inactive).

Question: With `COc1cccc([C@@H](C)NCCCc2ccccc2Cl)c1` as the molecule, how does the “activity change, negative = cytotoxic” value read?
Answer: Its value is 6.62% (inactive).

Question: With `NC(CO)(CO)CCc1ccc(Sc2cccc(OCc3ccccc3)c2)cc1Cl` as the molecule, how does the Potency read?
Answer: Its Potency is 19.3 µM (active).

Question: With `C[N+](C)(C)CC(=O)O` as the molecule, how does the “activity change, negative = cytotoxic” value read?
Answer: The value was 14.4% (inactive).

Question: Which “activity change, negative = cytotoxic” value does the source give for `COc1ccc2c(Oc3ccc(NC(=O)c4c(C)n(CC(C)(C)O)n(-c5ccccc5)c4=O)cc3F)ccnc2c1` here?
Answer: The value was -10.6% (inactive).

Question: For `CC(C)(C)NC(=O)Nc1cccc(Nc2ncc(F)c(NC(C)(C)CO)n2)c1`, which “activity change, negative = cytotoxic” value is on record?
Answer: Its value is 1.9% (inactive).

Question: With `Nc1ncnc2c1ncn2[C@@H]1O[C@H](CO)C[C@@H]1O` as the molecule, how does the “activity change, negative = cytotoxic” value read?
Answer: Its value is -17.1% (inactive).

Question: Which “activity change, negative = cytotoxic” value does the source give for `Cc1cnc(C(=O)O)c[n+]1[O-]` here?
Answer: The value was -5.94% (inactive).

Question: Which Potency does the source give for `CC(=NNC(=S)N1CCC1)c1ccccn1` here?
Answer: The Potency was 0.0054 µM (active).

Question: With `CC(=O)N(C)C1(c2ccccc2)CCN(CCC[C@]2(c3ccc(Cl)c(Cl)c3)CCCN(C(=O)c3ccccc3)C2)CC1` as the molecule, how does the Potency read?
Answer: Its Potency is 30.6 µM (active).

Question: With `C=C1C(=O)[C@@]23C(CC[C@@H]1[C@H]2O)[C@@]12CO[C@]3(O)[C@@H](O)[C@@H]1C(C)(C)CC[C@@H]2O` (stereo not given in full) as the molecule, how does the Potency read?
Answer: The Potency was 27.3 µM (active).

Question: For `CC(C)=CC[C@@H](O)C1=CC(=O)c2c(O)ccc(O)c2C1=O`, which Potency is on record?
Answer: The Potency was 13.7 µM (active).

Question: With `CCn1cc(C(=O)O)c(=O)c2ccc(C)nc21` as the molecule, how does the Potency read?
Answer: Its Potency is “inactive”.

Question: With `O=C(O)c1cc(O)c2c(c1)C(=O)c1cccc(O)c1C2=O` as the molecule, how does the “activity change, negative = cytotoxic” value read?
Answer: Its value is -3.6% [at 116 µM] (inactive).

Question: With `CC=CC(=O)N(CC)c1ccccc1C` as the molecule, how does the Potency read?
Answer: Its Potency is 30.6 µM (active).

Question: Which Potency does the source give for `Cc1ccc(C(C)(O)c2nc3ccccc3s2)c(C)c1` (stereo not given) here?
Answer: The Potency was 3.85 µM (active).

Question: For `O=C1NC(=O)C(=Cc2cccc(C(F)(F)F)c2)S1`, which “activity change, negative = cytotoxic” value is on record?
Answer: Its value is -10.9% (inactive).

Question: Which “activity change, negative = cytotoxic” value does the source give for `CC(C)NCC(O)COc1cccc2[nH]ccc12` (stereo not given) here?
Answer: The value was -0.399% (inactive).

Question: For `O=C(NCc1ccccc1)c1csc(Nc2ccncn2)n1`, which Potency is on record?
Answer: Its Potency is 17.2 µM (active).

Question: Which “activity change, negative = cytotoxic” value does the source give for `CO[C@H]1C=CO[C@@]2(C)Oc3c(C)c(O)c4c(O)c(c5c(c4c3C2=O)NC2(CCN(CC(C)C)CC2)N=5)=NC(=O)C(C)=CC=C[C@H](C)[C@H](O)[C@@H](C)[C@@H](O)[C@@H](C)[C@H](OC(C)=O)[C@H]1C` here?
Answer: The value was -13% (inactive).

Question: For `CC(=O)O[C@]1(C(C)=O)CC[C@@H]2[C@@H]3C[C@H](C)C4=CC(=O)CC[C@]4(C)[C@H]3CC[C@@]21C`, which “activity change, negative = cytotoxic” value is on record?
Answer: Its value is -12.9% (inactive).

Question: Which Potency does the source give for `CCC(=O)NC[C@H](Cc1ccc(OCCc2nc(-c3ccccc3)oc2C)cc1)NC(C)=CC(=O)c1ccc(C(F)(F)F)cc1` here?
Answer: Its Potency is 3.06 µM (active).

Question: For `CN1[C@@H]2CCC[C@@H]1CC(NC(=O)c1nn(C)c3ccccc13)C2` (stereo not given in full), which “activity change, negative = cytotoxic” value is on record?
Answer: Its value is -5.7% (inactive).

Question: Which “activity change, negative = cytotoxic” value does the source give for `Cc1nnc(C(C)C)n1C1C[C@H]2CC[C@@H](C1)N2CC[C@H](NC(=O)C1CCC(F)(F)CC1)c1ccccc1` (stereo not given in full) here?
Answer: The value was 4.11% (inactive).

Question: With `CC(=O)OC1C(C)OC(Oc2c(-c3ccc(O)cc3)oc3cc(O)cc(O)c3c2=O)C(O)C1OC(C)=O` (stereo not given) as the molecule, how does the Potency read?
Answer: Its Potency is 27.3 µM (active).

Question: For `CN(C)c1cc(NC(=O)CNC(C)(C)C)c(O)c2c1C[C@@H]1C[C@H]3[C@H](N(C)C)C(=O)C(C(N)=O)=C(O)[C@@]3(O)C(=O)C1=C2O`, which “activity change, negative = cytotoxic” value is on record?
Answer: The value was -2.97% (inactive).
